Results filed as inconclusive are left out. Entries that show only a call come without a potency. The source made the active and inactive calls. The call rests on the fitted dose curve.
What was measured:
[1] = Primary qHTS for inhibitors of SARS-S pseudo-typed particle cell entry (AID 1479145); conditions: outcome: dose series up to 57.1 µM unless noted; further: nearly all actives have a fitted effect of over 45% in size
[2] = Primary qHTS for Huh7 cytotoxicity: counterscreen for inhibitors of MERS-S pseudotyped particle cell entry (AID 1479147); conditions: outcome: dose series up to 57.1 µM unless noted
[3] = Primary qHTS for inhibitors of MERS-S pseudo-typed particle cell entry (AID 1479149); conditions: outcome: dose series up to 57.1 µM unless noted; further: nearly all actives have a fitted effect of over 60% in size
[4] = Primary qHTS for Vero E6 cytotoxicity: counterscreen for inhibitors of SARS-S pseudo-typed particle cell entry (AID 1479150); conditions: outcome: dose series up to 57.1 µM unless noted
[5] = Cytotoxicity counterscreen for inhibitors of SARS-CoV-2 cell entry (AID 1645845); conditions: outcome: dose series up to 57.1 µM unless noted; further: nearly all actives have a fitted effect of over 50% in size
Summary of the method: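 48 h compound treatment (after 1 h preincubation), HEK293-ACE2 cells, 37 C/5% CO2; ATP luminescence endpoint; normalized to cell wells and media blanks.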

[6] = Primary qHTS to identify inhibitors of SARS-CoV-2 cell entry (AID 1645846); conditions: SARS-CoV-2 pseudovirus cell entry assay, luminescence; activity change, negative = inhibition: at 57.1 µM (top of the series) unless noted; further: nearly all actives have a fitted effect of over 45% in size; further: potency means the concentration at half of the fitted maximal effect
Summary of the method: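 Luminescence readout (Bright-Glo luciferase) 48 h after pseudoparticle addition. HEK293-ACE2 cells, 1500/well; compound pre-incubation 1 h; Normalized to spike PP and bald PP.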

| SMILES | Potency [1] | Potency [2] | Potency [3] | Potency [4] | Potency [5] | activity change, negative = inhibition [6] | Potency [6] | activity change, negative = inhibition [1] | outcome [2] | outcome [3] | activity change, negative = cytotoxicity [4] | activity change, negative = cytotoxicity [5] |
| --- | --- | --- | --- | --- | --- | --- | --- | --- | --- | --- | --- | --- |
| O=C(O)C1=C(CSc2nnnn2CS(=O)(=O)O)CS[C@@H]2[C@@H](NC(=O)[C@H](O)c3ccccc3)C(=O)N12 | inactive | inactive | inactive | inactive | inactive | -22.2% | – | – | – | – | – | – |
| O=S(O)CNc1ccc(S(=O)(=O)c2ccc(NCS(=O)O)cc2)cc1 | inactive | inactive | inactive | inactive | inactive | 3.29% | – | – | – | – | – | – |
| CN(CCCCCCN(C)C(=O)Oc1ccc[n+](C)c1)C(=O)Oc1ccc[n+](C)c1 | inactive | inactive | inactive | inactive | inactive | -28.5% | – | – | – | – | – | – |
| Cn1nnc(-c2ccc(-c3ccc(N4C[C@@H](CO)OC4=O)cc3F)cn2)n1 | inactive | inactive | inactive | inactive | inactive | – | inactive | – | – | – | – | – |
| CO/N=C(\C(=O)N[C@@H]1C(=O)N2C(C(=O)O)=C(CSc3nnnn3C)CS[C@H]12)c1csc(N)n1 | inactive | inactive | inactive | inactive | inactive | -27.5% | – | – | – | – | – | – |
| O[C@@H]1[C@@H](O)[C@@H](O)OC[C@@H]1O | inactive | inactive | inactive | inactive | inactive | -10.9% [at 171 µM] | – | – | – | – | – | – |
| NCCCC[C@H](NC(=O)[C@@H]1CCCN1C(=O)[C@@H]1CSSC[C@H](N)C(=O)N[C@@H](Cc2ccccc2)C(=O)N[C@@H](Cc2ccccc2)C(=O)N[C@@H](CCC(N)=O)C(=O)N[C@@H](CC(N)=O)C(=O)N1)C(=O)NCC(N)=O | inactive | inactive | inactive | inactive | inactive | -27.3% | – | – | – | – | – | – |
| NC(=O)C1CCCN1C(=O)C(Cc1cnc[nH]1)NC(=O)C1CCC(=O)N1 (centres undefined) | inactive | inactive | inactive | inactive | inactive | – | inactive | – | – | – | – | – |
| C#C[C@]1(O)CCC2C3CCC4=C(CCC(=O)C4)C3CC[C@@]21C (some centres undefined) | inactive | inactive | inactive | inactive | inactive | -12.9% | – | – | – | – | – | – |
| C[C@]12C=CC(=O)C=C1CCC1C2[C@@H](O)C[C@@]2(C)C1CC[C@]2(O)C(=O)COC(=O)CCC(=O)O (some centres undefined) | inactive | inactive | inactive | inactive | inactive | -21.3% | – | – | – | – | – | – |
| CCCN(CC)C(CC)C(=O)Nc1c(C)cccc1C (centres undefined) | inactive | inactive | inactive | inactive | inactive | -22.8% | – | – | – | – | – | – |
| CCC(=C(CC)c1ccc(OP(=O)(O)O)cc1)c1ccc(OP(=O)(O)O)cc1 | – | – | – | – | – | -22.1% [at 0.702 µM] | – | -9.86% [at 0.573 µM] (inactive) | inactive [at 0.573 µM] | inactive [at 0.573 µM] | -3.89% [at 0.573 µM] (inactive) | 1.12% [at 0.702 µM] (inactive) |
| CN1C(=O)[C@]23C[C@H]4C(C)(C)[C@]5(CNc6c5ccc5c6OC=CC(C)(C)O5)C[C@@]41CN2CC[C@@]3(C)O | inactive | inactive | inactive | inactive | inactive | – | inactive | – | – | – | – | – |
| CCOC(=O)[C@H](CCc1ccccc1)N[C@H](C)C(=O)N1C2CCCCC2C[C@H]1C(=O)O (some centres undefined) | inactive | inactive | inactive | inactive | inactive | -29.8% | – | – | – | – | – | – |
| COC(=S)NCCn1c([N+](=O)[O-])cnc1C | inactive | inactive | inactive | inactive | inactive | -22.7% | – | – | – | – | – | – |
| CN[C@H]1C[C@@H](N)[C@H](O)[C@@H](O[C@@H]2O[C@H](CO)[C@H](O)[C@@H]3OC4(O[C@H]23)O[C@H]([C@@H](N)CO)[C@H](O)[C@H](O)[C@H]4O)[C@@H]1O (some centres undefined) | inactive | inactive | inactive | inactive | inactive | – | 17.8 µM (active) | – | – | – | – | – |
| CC(C(=O)O)c1ccc(C2CCCCC2)c2ccccc12 (centres undefined) | inactive | inactive | inactive | inactive | inactive | -4.82% | – | – | – | – | – | – |
| CN(C)C=Nc1c(I)cc(I)c(CCC(=O)O)c1I | inactive | inactive | inactive | inactive | inactive | -33.1% | – | – | – | – | – | – |
| NC(=O)OCC(O)COc1ccc(Cl)cc1 (centres undefined) | inactive | inactive | inactive | inactive | inactive | – | inactive | – | – | – | – | – |
| OC[C@H]1O[C@@H](c2ccc(F)c(Cc3cc4ccccc4s3)c2)[C@H](O)[C@@H](O)[C@@H]1O | inactive | inactive | inactive | inactive | inactive | -24.7% | – | – | – | – | – | – |

| SMILES | Potency [1] | Potency [2] | Potency [3] | Potency [4] | Potency [5] | activity change, negative = inhibition [6] | Potency [6] | activity change, negative = inhibition [1] | outcome [2] | outcome [3] | activity change, negative = cytotoxicity [4] | activity change, negative = cytotoxicity [5] |
| --- | --- | --- | --- | --- | --- | --- | --- | --- | --- | --- | --- | --- |
| C=CCN1CC[C@]23c4c5ccc(O)c4O[C@H]2[C@@H](OCCOCCOCCOCCOCCOCCOCCOC)CC[C@@]3(O)[C@H]1C5 | inactive | inactive | inactive | inactive | inactive | -22.8% | – | – | – | – | – | – |
| CC(/C=C1\SC(=S)N(CC(=O)O)C1=O)=C\c1ccccc1 | inactive | inactive | inactive | inactive | inactive | – | inactive | – | – | – | – | – |
| O=C(O)[C@@H]1C(=CCO)O[C@@H]2CC(=O)N12 | inactive | inactive | inactive | inactive | inactive | – | inactive | – | – | – | – | – |
| CN(C(=O)CO)c1c(I)c(C(=O)NCC(O)CO)c(I)c(C(=O)NCC(O)CO)c1I (centres undefined) | inactive | inactive | inactive | inactive | inactive | -14.3% | – | – | – | – | – | – |
| CO[C@H]1/C=C\O[C@@]2(C)Oc3c(C)c(O)c4c(O)c(c5c(nc6cc(C)ccn65)c4c3C2=O)NC(=O)/C(C)=C\C=C/[C@H](C)[C@H](O)[C@@H](C)[C@@H](O)[C@@H](C)[C@H](OC(C)=O)[C@@H]1C | inactive | inactive | inactive | inactive | inactive | -25.8% | – | – | – | – | – | – |
| CCCC(=O)O[C@]1(C(=O)COC(C)=O)CC[C@H]2C3C[C@H](F)C4=CC(=O)C=C[C@]4(C)[C@@]3(F)[C@@H](O)C[C@@]21C (some centres undefined) | inactive | inactive | inactive | inactive | inactive | -5.47% | – | – | – | – | – | – |
| COc1ccc(C[C@H](C)NC[C@@H](O)c2ccc(O)c(NC=O)c2)cc1 | inactive | inactive | inactive | inactive | inactive | -27.6% | – | – | – | – | – | – |
| CC1(C)S[C@@H]2[C@@H](N3C(=O)[C@@H](c4ccccc4)NC3(C)C)C(=O)N2[C@H]1C(=O)O | inactive | inactive | inactive | inactive | inactive | -21.4% | – | – | – | – | – | – |
| CC[C@H]1OC(=O)C[C@@H](O)[C@H](C)[C@@H](O[C@@H]2O[C@H](C)[C@@H](O[C@H]3C[C@@](C)(O)[C@@H](O)[C@H](C)O3)[C@H](N(C)C)[C@H]2O)[C@@H](CC=O)C[C@@H](C)C(=O)/C=C/C(C)=C/[C@@H]1CO[C@@H]1O[C@H](C)[C@@H](O)[C@@H](OC)[C@H]1OC | inactive | inactive | inactive | inactive | inactive | – | inactive | – | – | – | – | – |
| OC(CN1CCCCC1)c1cc(-c2ccccc2)on1 (centres undefined) | inactive | inactive | inactive | inactive | inactive | -15.3% | – | – | – | – | – | – |
| CC(=O)CCC1C(=O)N(c2ccccc2)N(c2ccccc2)C1=O | inactive | inactive | inactive | inactive | inactive | -21% | – | – | – | – | – | – |
| COc1ccc(CC(C)(C)NC[C@H](O)c2cc(O)cc3c2OCC(=O)N3)cc1 | inactive | inactive | inactive | inactive | inactive | 2.79% | – | – | – | – | – | – |
| CCCCCCCCN=C(N)NC(N)=NCc1ccc(Cl)c(Cl)c1 | inactive | inactive | inactive | inactive | inactive | -3.64% | – | – | – | – | – | – |
| CCOC(=O)CN[C@@H](C(=O)N1CC[C@H]1C(=O)NCc1ccc(/C(N)=N/O)cc1)C1CCCCC1 | inactive | inactive | inactive | inactive | inactive | -19.7% | – | – | – | – | – | – |
| CC(C)(C)NCC(O)CSc1nc(-c2ccc(C(N)=O)s2)cs1 (centres undefined) | inactive | inactive | inactive | inactive | inactive | -22.9% | – | – | – | – | – | – |
| Cn1c(=O)cc(N2CCCC(N)C2)n(Cc2ccccc2C#N)c1=O (centres undefined) | inactive | inactive | inactive | inactive | inactive | -28.9% | – | – | – | – | – | – |
| C=C(C)CNc1ccc(C(C)C(=O)O)cc1 (centres undefined) | inactive | inactive | inactive | inactive | inactive | -20.2% | – | – | – | – | – | – |
| CO[C@@H]1[C@@H](O[C@@H]2O[C@H](C)[C@@H](O[C@H]3C[C@@](C)(O)[C@H](O)[C@H](C)O3)[C@H](N(C)C)[C@H]2O)[C@@H](CC=O)C[C@@H](C)[C@@H](O[C@H]2CC[C@H](N(C)C)[C@@H](C)O2)/C=C/C=C/C[C@H](C)OC(=O)C[C@H]1O | inactive | inactive | inactive | inactive | inactive | -34.9% | – | – | – | – | – | – |
| NC(N)=NCCC[C@@H](N)C(=O)N[C@@H](CCCN=C(N)N)C(=O)N1CCC[C@H]1C(=O)N1C[C@H](O)C[C@H]1C(=O)NCC(=O)N[C@@H](Cc1cccs1)C(=O)N[C@@H](CO)C(=O)N1Cc2ccccc2C[C@@H]1C(=O)N1[C@H](C(=O)N[C@@H](CCCN=C(N)N)C(=O)O)C[C@@H]2CCCC[C@@H]21 | inactive | inactive | inactive | inactive | inactive | – | inactive | – | – | – | – | – |
